KB-3-1 tox: qHTS assay for MDR1-selective chemotherapeutics: Primary screen using the parental adenocarcinoma cell KB-3-1; KB-3-1 viability, CellTiter-Glo ATP luminescence, 72 h; Potency, µM (titrated, usually from 46.1 µM), usual class: cytotoxic; 400,000 compounds, 1.4% hits; further: nearly all actives have a fitted effect of over 60% in size
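Here the drug-naive KB-3-1 line serves as comparator for MDR sub-line selectivity; cells received compound titrations, 72 h at 37 °C, then CellTiter-Glo readout.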
KB-V1 MDR tox: qHTS assay for MDR1-selective chemotherapeutics: Primary screen using the drug-selected MDR subline cells KB-V1. KB-V1 MDR cells viability, CellTiter-Glo, 72 h. Potency, µM (highest dose often 46.1 µM), usual class: cytotoxic. 400,000 compounds, 3.4% hits. AID 1347076, 2019; further: nearly all actives have a fitted effect of over 60% in size
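Following 72 h at 37 degrees C with compound, KB-V1 cell viability was read by CellTiter-Glo luminescence, medium being phenol-red-free DMEM plus 10% FBS; concentration-response parameters came from normalized, curve-fitted qHTS data.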
HT1080-NT tox: qHTS for induction of synthetic lethality in tumor cells producing 2HG: qHTS for the HT-1080-NT fibrosarcoma cell line | HT-1080-NT fibrosarcoma viability, CellTiter-Glo ATP luminescence, 48 h | Potency, µM (series often up to 46.1 µM), without a hit: at the top dose activity, negative = less viability, most hits filed as cytotoxic | 360,000 compounds, 1.6% hits | AID 686970, 2013;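 further: NT is the 2HG producing partner of a matched IDH1 knockdown line; 0% = DMSO-treated cells and -100% = media-only wells without cells; nearly all actives have a fitted effect of over 55% in size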
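HT-1080-NT; 750 cells/well; 5% FBS RPMI; 48 h compound, 37 degrees C; CellTiter-Glo luminescence; curve fitting and curve-class assignment.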
HT1080 IDH1KD tx: qHTS for induction of synthetic lethality in tumor cells producing 2HG: qHTS for the HT-1080-IDH1KD cell line; Potency, µM (series often up to 46.1 µM), inactives show top-dose activity, negative = toxicity, hits mostly cytotoxic; AID 686971, 2013; HT-1080 IDH1 knockdown viability, ATP luminescence, 48 h; 360,000 compounds, 2% hits;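 further: 0% = DMSO wells and -100% = cell-free medium wells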
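HT-1080-IDH1KD cells (IDH1 knocked down), 750/well in RPMI with 5% FBS, treated with compound 48 h at 37 degrees C. Viability by CellTiter-Glo luminescence, normalised to DMSO and no-cell wells; concentration-response curves classed.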
DT40 TDP1 no CPT: qHTS for Inhibitors of human tyrosyl-DNA phosphodiesterase 1 (TDP1): qHTS in cells in absence of CPT. DT40 Tdp1-/- hTDP1 cells, no CPT, ATP luminescence, 48 h. 420,000 compounds, 15% hits. Potency, µM (titrated, usually from 46.2 µM), without a hit: at the highest dose activity change, negative = growth inhibition, actives largely listed as inhibitors; further: nearly all actives have a fitted effect of over 55% in size
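Luminescent ATP content (CellTiter-Glo) served as the growth readout. Knockout chicken DT40 cells expressing human TDP1 were exposed to compounds without camptothecin for a minimum 48 hr at 37 °C.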
DT40 TDP1 CPT: qHTS for Inhibitors of human tyrosyl-DNA phosphodiesterase 1 (TDP1): qHTS in cells in presence of CPT | chicken DT40 Tdp1-/-;hTDP1 cells + 20 nM CPT, ATP luminescence, 48 h | Potency, µM (doses to about 46.2 µM), for the others: at the top dose activity change, negative = growth inhibition, most hits filed as inhibitors | AID 686979, 2013 | 420,000 compounds, 12% hits; further: nearly all actives have a fitted effect of over 55% in size
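Cell growth measured by CellTiter-Glo luminescence after a minimum 48 h, 37 C compound exposure with 20 nM CPT in Tdp1-knockout DT40 cells stably expressing hTDP1, seeded 400/well; qHTS titration format.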
* hit, by the source's call; i = inactive; ? = inconclusive; · = no result shown; [ ] = remark or other dose. Compounds with a hit are over-represented: about 19% of the library has one in this group of screens. The call rests on the fitted dose curve; in most records, active means well fitted curve in the direction sought with a large enough effect; inconclusive means small, poorly fitted or top-dose-only effect, or another doubt; inactive means no such curve, though single readings can be large; an effect the other way counts as inactive or inconclusive. Unless noted, on the % scale 0 is the no-effect control and ±100 the full control effect; potency means the concentration at half of the fitted maximal effect.

SMILES | KB-3-1 tox | KB-V1 MDR tox | HT1080-NT tox | HT1080 IDH1KD tx | DT40 TDP1 no CPT | DT40 TDP1 CPT
O=C(Nc1cccc(C(F)(F)F)c1)C1Cc2c(-c3ccccc3Oc3ccccc3)ccnc2O1 (configuration not stated) | ? | 18µM* | ? | ? | 16µM* | 23µM*
CC(=O)c1cccc(NC(=O)C2Cc3c(-c4ccccc4Oc4ccccc4)ccnc3O2)c1 (configuration not stated) | i | ? | ? | ? | 16µM* | 18µM*
CCOP(=O)(c1ccc(N(C)C)cc1)C(O)c1ccc(OC)cc1 (configuration not stated) | i | i | 8% | 5% | -5% | -2%
Oc1ccc(C[C@@H](CN2CCC[C@@H]2CN2C(=S)NC[C@@H]2Cc2ccccc2)N2C[C@H](Cc3ccccc3)N(CCc3ccccc3)C2=S)cc1 | i | i | -16% | -4% | 18µM* | 16µM*
Cc1ccc(CCNC(=O)CC(C)CC2=NS(=O)(=O)c3ccccc3N2)cc1 (configuration not stated) | i | i | -1% | 8% | 10% | -26%
CCc1ccc(C2CC(=O)c3c([nH]c(C(=O)OC4CCC(C)CC4)c3C)C2)cc1 (configuration not stated) | i | i | · | · | ? | 4%
CNc1nc(NCC2CCCCC2)c2sccc2n1 | i | i | 23µM* | 23µM* | 13µM* | 13µM*
COc1ccccc1NS(=O)(=O)c1cc(NC(=O)CCC(=O)c2cccs2)ccc1Cl | i | i | -12% | -19% | ? | ?
COc1ccc(C(=O)CCC(=O)Nc2ccc(C)c(Cl)c2)cc1 | i | i | · | · | -17% | 3%
O=C(CSc1nccn1Cc1ccc(Cl)cc1)Nc1nc2ccccc2s1 | i | i | · | · | ? | ?
CCOc1cccc2sc(N3CCN(C(=O)c4ccc5c(c4)CCCC5)CC3)nc12 | · | · | · | · | 13µM* | 18µM*
Cc1cc(C)c(C(=O)NC2CC(C)(C)Cc3c2cnn3-c2cccc(F)c2)[nH]1 (configuration not stated) | · | · | -17% | -27% | ? | ?
CCCCOc1cccc(C2c3c(oc4ccccc4c3=O)C(=O)N2c2ccccn2)c1 (configuration not stated) | · | · | · | · | 5% | 17%
Cc1cccc(-c2cnc(C(O)Cc3ccccc3)[nH]2)c1 (configuration not stated) | ? | ? | ? | ? | ? | 16µM*
N=c1c2c(n(Cc3ccc(F)cc3)c3c1CCC3)CCCC2 | ? | i | ? | ? | 1µM* | 0.82µM*
Cc1cccc(C)c1NC(=O)C1c2ccccc2OCC(=O)N1Cc1ccccc1 (configuration not stated) | i | i | 2% | ? | ? | -23%
Cc1ccc(NC(=S)NCc2ccccc2)c(C)c1 | i | i | 7% | 10% | ? | 23µM*
Cc1ccc(-c2nnc(Nc3cccc(O)c3)c3ccccc23)cc1S(=O)(=O)NCC1CCCO1 (configuration not stated) | ? | i | · | · | 23µM* | ?
O=C(NCc1ccccc1)C(c1cc2ccccc2o1)n1c(=O)c(-c2ccco2)nc2ccccc21 (configuration not stated) | i | i | -7% | -13% | ? | ?
COc1cccc(-c2cc3nc(Nc4ccc(OC)c(OC)c4)n(C)c(=O)c3s2)c1 | i | i | ? | ? | ? | ?
O=C(Nc1ccc2c(c1)OCO2)N1CCN(c2ncc(C(F)(F)F)cc2Cl)CC1 | i | i | -25% | -18% | 12µM* | 21µM*
O=C(c1cnn2c1NC(c1ccc(Br)cc1)CC2C(F)(F)F)N1CCN2CCCC2C1 (configuration not stated) | i | i | ? | ? | ? | 18µM*
CCC1CCCCN1CCCNC(=O)c1c(O)nc2c(C)cccn2c1=O (configuration not stated) | i | i | -14% | 6% | 7% | 13%
COc1ccc(NC(=O)c2c(F)cccc2F)cc1S(=O)(=O)Nc1ccc(Br)cc1 | i | 10µM* | -1% | -19% | -22% | -24%
COc1ccc(S(=O)(=O)Nc2ccccc2C(=O)Nc2nc(-c3ccc(F)cc3)cs2)cc1OC | ? | 15µM* | ? | ? | 16µM* | ?
SMILES | KB-3-1 tox | KB-V1 MDR tox | HT1080-NT tox | HT1080 IDH1KD tx | DT40 TDP1 no CPT | DT40 TDP1 CPT
CCCCNC(=O)CSc1nc(-c2ccc(OC)cc2)cc(C(F)(F)F)n1 | i | i | · | · | ? | ?
COc1ccc(CN(C)C(=O)CNC(=O)c2sc3ccccc3c2Cl)c(OC)c1OC | ? | 5.8µM* | 4% | 4% | -24% | ?
Cc1cc(C)cc(N(CC(=O)NCCSc2ccccn2)S(=O)(=O)c2ccccc2)c1 | ? | ? | -10% | 1% | 26µM* | ?
COc1cccc(-c2cc(C(=O)Nc3cccnc3)no2)c1 | ? | ? | ? | 12µM* | 13µM* | 21µM*
CN(c1ccc(C(=O)Nc2cccc(O)c2)cc1)S(=O)(=O)c1ccccc1 | · | · | -10% | 0% | ? | ?
Cc1c(Cl)cccc1NC(=O)Nc1c(C)n(C)n(-c2ccccc2)c1=O | i | i | -7% | 2% | -1% | -6%
Cc1ccc(Nc2nc(Cl)c(C=O)s2)cc1Cl | ? | i | 18µM* | ? | ? | ?
CCC(NC(=O)c1[nH]c(C)c(C(C)=O)c1C)c1ccc(Br)cc1 (configuration not stated) | i | ? | ? | ? | 15µM* | ?
COc1ccccc1CNS(=O)(=O)c1ccc(-c2cc(C)no2)cc1 | 1.3µM* | ? | 4.1µM* | 2.1µM* | 0.58µM* | 0.58µM*
COc1cc(-c2cnc3c(NC=O)cc(-c4ccsc4)cn23)cc(OC)c1OC | 0.82µM* | 1.3µM* | ? | ? | 0.16µM* | 0.18µM*
COc1ccc(N2CCN(CNC(=O)c3ccccc3)CC2)cc1 | i | i | -4% | -6% | 17% | -11%
O=C(O)c1cccc(CN2C(=O)S/C(=C/c3cccc([N+](=O)[O-])c3)C2=O)c1 | i | i | ? | 16µM* | ? | ?

Assay outcomes deposited in PubChem by National Center for Advancing Translational Sciences (NCATS).
